In the library only some 4% were active in any assay of this set; here they are far more common.
KKLEB tox = CF airway cell cytotoxicity counter-screen; KKLEB CF airway cells viability, ATPlite luminescence, overnight; stronger effect = lower value; cells stimulated with P. aeruginosa culture filtrate; activity change (cytotoxicity), % at 5 µM; hit rate 0.36% among 360,000; AID 602141;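 active = corrected activity change at or below -50% at 5 µM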
CF NFkB block = cystic fibrosis NF-kB activation inhibition | KKLEB NF-kB-GFP reporter, PAF-induced, GFP fluorescence overnight | inhibition, % at 5 µM | hit rate 0.86% among 360,000;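 active = at least 50% inhibition at 5 µM, scaled per plate between neutral and stimulator controls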;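 also: PAF is a Pseudomonas aeruginosa culture filtrate used as stimulus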
TWEAK Fn14 block = TWEAK-Fn14 signaling inhibition. AID 1159606. TWEAK-stimulated Fn14 reporter cells, luciferase luminescence, 8 h. inhibition, % at 10 µM. hit rate 2% among 360,000; in the data active = inhibition above about 50%
Peg3 prom inh-1 = Peg3 promoter activity inhibition; HeLa PEG-Prom luciferase reporter, luminescence, overnight; inhibition, % at 20 µM; hit rate 1.7% among 360,000; AID 588405;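 active = inhibition of at least 50% at 20 µM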
TROY signal inh = inhibitors of TROY-dependent NF-kB signaling; Q293 LMP1-TROYcd NF-kB luciferase reporter, 4 h; hit rate 0.98% among 360,000; inhibition, % at 10 µM;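 active = compounds whose plate-normalised and pattern-corrected inhibition of the luciferase reporter signal at the single screening dose is 50% or more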
HIF-2a inh = blocks HIF-2a reporter activity | 786-0 RCC cells HIF-2a reporter, luciferase luminescence, overnight | inhibition, % at 18.8 µM | hit rate 0.72% among 360,000;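 active = inhibition of the luminescence signal of 40% or more relative to plate controls, in a single-dose primary screen at 18.75 µM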
Peg3 prom inh-2 = confirmation of Peg3 promoter inhibitors; shares compounds with Peg3 prom inh-1; HeLa PEG-Prom luciferase reporter, luminescence, overnight; inhibition, % at 20 µM; hit rate 84% among 1,300;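 active = at 20 µM dose, 40% or more inhibition averaged across four replicates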
CF NFkB conf = confirmation of cystic fibrosis induced NF-kB inhibitors. hit rate 64% among 1,300. KKLEB CF airway cells, PAF-induced NF-kB-GFP fluorescence, overnight. AID 602472. inhibition, % at 5 µM. shares compounds with CF NFkB block; in the data active = inhibition above about 40%;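 also: stimulus PAF is a Pseudomonas aeruginosa filtrate and not platelet activating factor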
Mdm2-MdmX confirm = confirmation of inhibitors of human Mdm2/MdmX interaction, set 2 | shares compounds with HIF-2a inh | SaOS-2 split-luciferase Mdm2/MdmX complementation, luminescence | inhibition, % at 8 µM | hit rate 99% among 740 | AID 504601;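 active = mean inhibition of the luminescence signal across two replicates at or above 26 percent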
Target sequence (O15151 whole entry, looked up): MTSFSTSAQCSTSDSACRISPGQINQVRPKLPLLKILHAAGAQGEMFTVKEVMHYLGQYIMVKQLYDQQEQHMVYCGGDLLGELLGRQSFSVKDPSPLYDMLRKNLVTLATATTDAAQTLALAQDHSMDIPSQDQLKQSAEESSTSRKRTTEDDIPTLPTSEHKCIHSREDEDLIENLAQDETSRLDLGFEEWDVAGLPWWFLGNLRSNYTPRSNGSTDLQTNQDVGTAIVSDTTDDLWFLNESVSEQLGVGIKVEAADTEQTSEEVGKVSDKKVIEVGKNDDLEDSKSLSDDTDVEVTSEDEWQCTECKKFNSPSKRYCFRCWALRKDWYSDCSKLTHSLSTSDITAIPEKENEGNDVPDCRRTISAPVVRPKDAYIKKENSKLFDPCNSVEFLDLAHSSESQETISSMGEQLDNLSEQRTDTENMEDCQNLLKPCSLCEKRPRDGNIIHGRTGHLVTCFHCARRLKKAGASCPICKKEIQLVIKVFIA
Target sequence (Q00987 whole entry, looked up): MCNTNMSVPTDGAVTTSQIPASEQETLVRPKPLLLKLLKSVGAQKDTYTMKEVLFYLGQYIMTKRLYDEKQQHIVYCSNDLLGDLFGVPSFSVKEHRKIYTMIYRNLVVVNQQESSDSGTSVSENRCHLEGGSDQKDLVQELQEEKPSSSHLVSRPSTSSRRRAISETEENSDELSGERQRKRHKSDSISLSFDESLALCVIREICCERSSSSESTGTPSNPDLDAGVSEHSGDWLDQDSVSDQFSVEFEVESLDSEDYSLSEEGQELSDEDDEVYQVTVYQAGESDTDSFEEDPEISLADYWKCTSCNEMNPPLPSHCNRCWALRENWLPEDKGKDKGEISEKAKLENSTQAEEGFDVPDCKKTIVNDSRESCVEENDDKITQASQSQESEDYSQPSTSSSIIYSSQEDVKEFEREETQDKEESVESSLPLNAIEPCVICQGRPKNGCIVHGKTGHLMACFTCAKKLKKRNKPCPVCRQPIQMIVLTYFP
HIF-2a conf = confirmation of HIF-2a inhibitors. shares compounds with HIF-2a inh. 786-0 RCC cells, HIF-2a luciferase reporter luminescence, overnight. inhibition, % at 18.8 µM. hit rate 56% among 1,800;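 active = mean inhibition across four replicates of at least 40 percent at the single tested concentration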
HIF-1a cs = HIF-1a inhibition counter-screen for HIF-2a hits | hit rate 72% among 1,800 | MiaPaCa-2 HIF-1a luciferase reporter, desferoxamine, overnight | inhibition, % at 18.8 µM | shares compounds with HIF-2a inh;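 active = mean inhibition of the reporter signal across four replicates at the single tested dose of 50% or more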
Each line names hits and unclear results; the compound was inactive in the other large screens (follow-up assays come after a bar, where shown).

COC(=O)C1C=CC(OC2OC(COC(C)=O)C(OC(C)=O)C(OC(C)=O)C2OC(C)=O)n2c(=O)n(-c3ccccc3)c(=O)n21 (stereo not given)	CF NFkB block 80, TWEAK Fn14 block 55, Peg3 prom inh-1 107, HIF-2a inh 85 | Peg3 prom inh-2 101 | CF NFkB conf 64 | HIF-2a conf 93 | HIF-1a cs 106
O=C(Nc1ccc(S(=O)(=O)N2CCCC2)cc1)C1CC(=O)N(c2ccc(F)cc2)C1 (stereo not given)	none
Cc1cc(C(=O)Nc2cccc(C(=O)O)c2)oc1C	Peg3 prom inh-1 82, HIF-2a inh 81 | Peg3 prom inh-2 52 | HIF-2a conf 78 | HIF-1a cs inactive
CC(C)(C)C(=O)Nc1ccc(NC(=O)c2ccco2)nc1	TWEAK Fn14 block 104, Peg3 prom inh-1 108, TROY signal inh 85, HIF-2a inh 90 | Peg3 prom inh-2 92 | Mdm2-MdmX confirm 98 | HIF-2a conf 96 | HIF-1a cs 96
Cc1cc(N(C)C)ccc1N=Nc1ccc2ncccc2c1	none
CCOC(=O)C1CCN(C(=O)Cn2ncc3c([nH]c4ccccc43)c2=O)CC1	none
CCCCN(CC)C(=O)CSc1nc2n[nH]c(C)c2c(=N)n1-c1cccc(C)c1	Peg3 prom inh-1 53, HIF-2a inh 43 | Peg3 prom inh-2 43 | HIF-2a conf inactive | HIF-1a cs 61
CCOc1ccc(-n2c(C)c(C(=O)OC)c3cc(O)ccc32)cc1	none
O=S(=O)(Nc1cccc2cccnc12)c1ccccc1	CF NFkB block 78, TWEAK Fn14 block 101, Peg3 prom inh-1 103, HIF-2a inh 58 | Peg3 prom inh-2 99 | CF NFkB conf 109 | Mdm2-MdmX confirm 102 | HIF-2a conf 62 | HIF-1a cs inactive
CCOC(=O)[C@]12CCC=C1N(Cc1cccc3ccccc13)C(=O)[C@H](CC(=O)N1CCCC1)C2	none (no result: KKLEB tox, CF NFkB block, Peg3 prom inh-1)
CCc1ccc(-c2cc3c(=O)n(CC(=O)NCCCN4CCC(Cc5ccccc5)CC4)nc(C)n3n2)cc1	Peg3 prom inh-1 100 | Peg3 prom inh-2 98 | Mdm2-MdmX confirm 103
CCCCCCCCCCCCCCC(O)C[N+](C)(CCO)CCO (stereo not given)	CF NFkB block 55, Peg3 prom inh-1 70, HIF-2a inh 73 | Peg3 prom inh-2 73 | CF NFkB conf 56 | HIF-2a conf inactive | HIF-1a cs 84
C(=NNc1ccc2ccccc2n1)c1ccccn1	KKLEB tox -52, TWEAK Fn14 block 101, Peg3 prom inh-1 76, TROY signal inh 83, HIF-2a inh 69 | Peg3 prom inh-2 78 | HIF-2a conf 81 | HIF-1a cs inactive
CCCn1c(C)cc(C(=O)CN2C(=O)c3ccccc3S2(=O)=O)c1C	Peg3 prom inh-1 89, HIF-2a inh 91 | Peg3 prom inh-2 87 | HIF-2a conf 95 | HIF-1a cs 95
CCOC(=O)N1CCN(C(=O)COC(=O)c2cc(Cl)cc(Cl)c2)CC1	none
Nc1ccc(CC(N)c2csc(Nc3cc(Oc4ccccc4)ncn3)n2)cc1 (stereo not given)	none
COc1cc(NC(=O)COc2ccc(-n3ccnc3)cc2)cc(OC)c1	none
O=C(CSc1ccccc1)N1CCCC(N2CCN(c3cccc(Cl)c3)CC2)C1 (stereo not given)	none
COc1ccc(OC)c(S(=O)(=O)NC2CCSc3ccccc32)c1 (stereo not given)	none
NC(c1csc(Nc2cnccn2)n1)C1CCCCC1 (stereo not given)	none
COc1cc(C(=O)/C=C/c2cccnc2)c([N+](=O)[O-])cc1OC	Peg3 prom inh-1 69, HIF-2a inh 89 | Peg3 prom inh-2 96 | HIF-2a conf 73 | HIF-1a cs 96
Cn1cc(Br)c(C(=O)N/N=C/c2cccc(OC3CSC3)c2)n1	none
CC(C)c1ccc(NC(=O)CCN2C(=O)[C@@H]3Cc4ccccc4CN3C2=O)cc1	none
COc1ccc(C(=O)CN2C(=O)c3ccccc3S2(=O)=O)cc1	TWEAK Fn14 block 102, Peg3 prom inh-1 98, TROY signal inh 85, HIF-2a inh 88 | Peg3 prom inh-2 84 | HIF-2a conf 92 | HIF-1a cs 92
COc1ccc(CCn2c(-c3ccco3)nc3ccccc3c2=O)cc1OC	none
COc1ccc(Nc2oc(COc3ccccc3OC)nc2C#N)cc1	TWEAK Fn14 block 55, Peg3 prom inh-1 77, HIF-2a inh 59 | Peg3 prom inh-2 51 | HIF-2a conf 62 | HIF-1a cs 57
Cc1nc(SCC(=O)Nc2nc3ccccc3s2)c(C#N)c(C)c1C	TWEAK Fn14 block 107, Peg3 prom inh-1 93, TROY signal inh 92, HIF-2a inh 89 | Peg3 prom inh-2 90 | Mdm2-MdmX confirm 101 | HIF-2a conf 95 | HIF-1a cs 105
Cc1nn(C(C)(C)C)c(C)c1/C=N/OC(=O)Nc1ccc(Cl)c(Cl)c1	TWEAK Fn14 block 105, Peg3 prom inh-1 106, TROY signal inh 87, HIF-2a inh 94 | Peg3 prom inh-2 97 | HIF-2a conf 98 | HIF-1a cs 100
Cc1cc(C(=O)CN2C(=O)c3ccccc3S2(=O)=O)c(C)n1CC1CCCO1 (stereo not given)	TWEAK Fn14 block 106, Peg3 prom inh-1 96, HIF-2a inh 92 | Peg3 prom inh-2 93 | HIF-2a conf 98 | HIF-1a cs 104
Cc1ccc(S(=O)(=O)Nc2cccc3cccnc23)c([N+](=O)[O-])c1	CF NFkB block 68, TWEAK Fn14 block 99, Peg3 prom inh-1 103, TROY signal inh 79, HIF-2a inh 57 | Peg3 prom inh-2 95 | CF NFkB conf 108 | Mdm2-MdmX confirm 101 | HIF-2a conf 75 | HIF-1a cs inactive
Cc1cc(C)c2nc(Nc3nc(-c4ccccc4)cc(=O)[nH]3)nc(C)c2c1	none
